# Test results as given in PubChem BioAssay (EPA / NIEHS).
# Calls of active or inactive are those of the source. The calls were made as follows: active = hit-call score of the fitted dose curve at least 0.9, where 1 is the maximum; inactive = score below 0.9.
# Experiments:
# [1] = read-out: Tissue Factor, F3 (gene 2152); test: BSK_CASM3C_TissueFactor: BioMAP Diversity Plus: CASM3C Assay for Tissue Factor Biomarker Activity (AID 2283052); details: primary human coronary artery smooth muscle cells; actives raise or lower the signal;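 also: cell surface tissue factor protein level read by ELISA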
# [2] = read-out: Interferon-gamma inducible Protein 10 (IP10), CXCL10 (gene 3627); test: BSK_hDFCGF_IP10: BioMAP Diversity Plus: hDFCGF Assay for Interferon-gamma inducible Protein 10 (IP10) Biomarker Activity (AID 2283053); details: primary human foreskin fibroblasts; actives raise or lower the signal
# How it was run: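 Primary foreskin fibroblasts, human; 24 h compound exposure; IP-10 by ELISA; bidirectional fit vs DMSO.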
# [3] = read-out: Urokinase-type plasminogen activator receptor (uPAR), PLAUR (gene 5329); test: BSK_CASM3C_uPAR: BioMAP Diversity Plus: CASM3C Assay for Urokinase-type plasminogen activator receptor (uPAR) Biomarker Activity (AID 2283054); details: primary human coronary artery smooth muscle cells; actives raise or lower the signal;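 also: cell-surface uPAR protein level quantified by ELISA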
# [4] = read-out: Vascular cell adhesion molecule 1 (VCAM1), VCAM1 (gene 7412); test: BSK_CASM3C_VCAM1: BioMAP Diversity Plus: CASM3C Assay for Vascular cell adhesion molecule 1 (VCAM1) Biomarker Activity (AID 2283055); details: primary human coronary artery smooth muscle cells; actives raise or lower the signal;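 also: VCAM-1 protein level quantified by ELISA on the cells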
# [5] = read-out: Collagen III, COL3A1 (gene 1281); test: BSK_hDFCGF_CollagenIII: BioMAP Diversity Plus: hDFCGF Assay for Collagen III Biomarker Activity (AID 2283056); details: primary human foreskin fibroblasts; actives raise or lower the signal
# How it was run: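 Response relative to DMSO, fitted in both directions, reflects ELISA-measured collagen III in human primary skin fibroblasts 24 h after compound addition.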
# [6] = read-out: Epidermal growth factor receptor (EGFR), EGFR (gene 1956); test: BSK_hDFCGF_EGFR: BioMAP Diversity Plus: hDFCGF Assay for Epidermal growth factor receptor (EGFR) Biomarker Activity (AID 2283057); details: primary human foreskin fibroblasts; actives raise or lower the signal
# How it was run: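 hDFCGF system, primary human foreskin fibroblasts; compound 24 h; EGFR measured by ELISA; DMSO = negative control/baseline; bidirectional fitting.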
# [7] = read-out: Interleukin-8 (IL8), CXCL8 (gene 3576); test: BSK_hDFCGF_IL8: BioMAP Diversity Plus: hDFCGF Assay for Interleukin-8 (IL8) Biomarker Activity (AID 2283058); details: primary human foreskin fibroblasts; actives raise or lower the signal
# How it was run: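 Fibroblast monolayers (human foreskin, hDFCGF) received test chemical for 24 h before ELISA detection of IL-8; either increases or decreases relative to DMSO count as activity.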
# [8] = BSK_hDFCGF_Proliferation: Cell Proliferation Assessment in the BioMAP Diversity Plus: hDFCGF Assay (AID 2283059); details: primary human foreskin fibroblasts;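 also: curves fitted for both rise and fall of signal versus DMSO baseline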
# How it was run: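 This proliferation readout used SRB total-protein staining of human foreskin fibroblasts […], normalized to DMSO with bidirectional curve fitting.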
# [9] = read-out: Macrophage colony-stimulating factor (MCSF), CSF1 (gene 1435); test: BSK_hDFCGF_MCSF: BioMAP Diversity Plus: hDFCGF Assay for Macrophage colony-stimulating factor (MCSF) Biomarker Activity (AID 2283060); details: primary human foreskin fibroblasts; actives raise or lower the signal
# How it was run: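 fibroblasts (human foreskin, primary), 24 h post-dose; M-CSF by ELISA; bidirectional fit, DMSO = baseline.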
# [10] = BSK_hDFCGF_SRB: Viability Assessment in the BioMAP Diversity Plus: hDFCGF Assay (AID 2283061); details: primary human foreskin fibroblasts;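 also: cells exposed to compound for 24 h before the read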
# How it was run: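 SRB-based viability read on primary human skin fibroblasts at 24 h: TCA fixation, 0.1% dye, 560 nm. Gain or loss of signal is fitted against the DMSO negative control.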
# [11] = read-out: TIMP metallopeptidase inhibitor 1 (TIMP1), TIMP1 (gene 7076); test: BSK_hDFCGF_TIMP1: BioMAP Diversity Plus: hDFCGF Assay for TIMP metallopeptidase inhibitor 1 (TIMP1) Biomarker Activity (AID 2283062); details: primary human foreskin fibroblasts; actives raise or lower the signal
# How it was run: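 Bidirectional curve fitting against DMSO baseline yielded this endpoint, based on ELISA detection of TIMP-1 in primary human foreskin fibroblasts exposed to compound for 24 h.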
# [12] = read-out: Monokine induced gamma interferon (MIG), CXCL9 (gene 4283); test: BSK_hDFCGF_MIG: BioMAP Diversity Plus: hDFCGF Assay for Monokine induced gamma interferon (MIG) Biomarker Activity (AID 2283063); details: primary human foreskin fibroblasts; actives raise or lower the signal
# How it was run: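 Endpoint derived by bidirectional fitting relative to DMSO; MIG quantified via ELISA in primary human foreskin fibroblasts harvested 24 h after dosing.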
# [13] = read-out: Matrix Metallopeptidase 1 (MMP1), MMP1 (gene 4312); test: BSK_hDFCGF_MMP1: BioMAP Diversity Plus: hDFCGF Assay for Matrix Metallopeptidase 1 (MMP1) Biomarker Activity (AID 2283064); details: primary human foreskin fibroblasts; actives raise or lower the signal
# How it was run: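 Primary human foreskin fibroblasts in the hDFCGF system were dosed with test chemical, and MMP1 was measured by ELISA 24 h later. Values come from bidirectional curve fitting against the DMSO baseline.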
# [14] = read-out: Vascular cell adhesion molecule 1 (VCAM1), VCAM1 (gene 7412); test: BSK_hDFCGF_VCAM1: BioMAP Diversity Plus: hDFCGF Assay for Vascular cell adhesion molecule 1 (VCAM1) Biomarker Activity (AID 2283065); details: primary human foreskin fibroblasts; actives raise or lower the signal;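 as to AC50: VCAM-1 protein level quantified by ELISA after 24 h chemical exposure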
# How it was run: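 Measured after 24 h chemical treatment of primary human skin fibroblasts, VCAM-1 was detected by ELISA and concentration-response analysed in both directions versus DMSO vehicle.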
# [15] = read-out: Plasminogen activator inhibitor-1 (PAI1), SERPINE1 (gene 5054); test: BSK_hDFCGF_PAI1: BioMAP Diversity Plus: hDFCGF Assay for Plasminogen activator inhibitor-1 (PAI1) Biomarker Activity (AID 2283066); details: primary human foreskin fibroblasts; actives raise or lower the signal
# How it was run: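 Primary dermal fibroblasts (human foreskin), hDFCGF system; compound 24 h; PAI-1 by ELISA; bidirectional fit vs DMSO control.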
# [16] = read-out: Intercellular Adhesion Molecule 1 (ICAM1), ICAM1 (gene 3383); test: BSK_KF3CT_ICAM1: BioMAP Diversity Plus: KF3CT Assay for Intercellular Adhesion Molecule 1 (ICAM1) Biomarker Activity (AID 2283067); details: primary human keratinocytes with fibroblasts; actives raise or lower the signal
# How it was run: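 Bidirectional curve fitting against a DMSO baseline was applied to ICAM-1 ELISA signal from primary human skin co-cultures harvested 24 h after treatment, with SRB staining of parallel wells for overt cytotoxicity.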
# [17] = read-out: Interferon-gamma inducible Protein 10 (IP10), CXCL10 (gene 3627); test: BSK_KF3CT_IP10: BioMAP Diversity Plus: KF3CT Assay for Interferon-gamma inducible Protein 10 (IP10) Biomarker Activity (AID 2283068); details: primary human keratinocytes with fibroblasts; actives raise or lower the signal
# How it was run: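 Signal is secreted/surface IP-10 by ELISA in a human primary skin co-culture of keratinocytes and foreskin fibroblasts, taken 24 h post-dosing; DMSO served as negative control.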
# [18] = BSK_KF3CT_SRB: Viability Assessment in the BioMAP Diversity Plus: KF3CT Assay (AID 2283069); details: primary human keratinocytes with fibroblasts;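 also: total protein by sulforhodamine B staining as a cytotoxicity measure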
# How it was run: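 Human primary keratinocyte plus foreskin fibroblast co-culture exposed to chemicals for 24 h. Total protein measured by 0.1% sulforhodamine B staining after 10% TCA fixation, read at 560 nm; bidirectional fitting versus DMSO baseline.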
# [19] = read-out: Interleukin-1 alpha (IL1a), IL1A (gene 3552); test: BSK_KF3CT_IL1a: BioMAP Diversity Plus: KF3CT Assay for Interleukin-1 alpha (IL1a) Biomarker Activity (AID 2283070); details: primary human keratinocytes with fibroblasts; actives raise or lower the signal
# How it was run: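 Human keratinocyte plus foreskin fibroblast primary co-culture, sampled 24 h after chemical dosing. IL-1a measured by ELISA; responses fitted bidirectionally against DMSO baseline (negative control), so gain or loss of signal both count.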
# [20] = read-out: TIMP metallopeptidase inhibitor 2 (TIMP2), TIMP2 (gene 7077); test: BSK_KF3CT_TIMP2: BioMAP Diversity Plus: KF3CT Assay for TIMP metallopeptidase inhibitor 2 (TIMP2) Biomarker Activity (AID 2283071); details: primary human keratinocytes with fibroblasts; actives raise or lower the signal
# How it was run: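 Cells: human keratinocytes co-cultured with foreskin fibroblasts. Treat with chemical, 24 h. Measure TIMP-2 by ELISA; fit curves bidirectionally vs DMSO baseline.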
compound,measurement,setting,value
CC(C)(C)c1ccc(O)c(C(C)(C)C)c1,AC50,[1],20 µM (active)
same,AC50,[2],10.1 µM (active)
same,AC50,[3],7.58 µM (active)
same,AC50,[4],29.1 µM (active)
same,AC50,[5],8.81 µM (active)
same,AC50,[6],13.2 µM (active)
same,AC50,[7],12.5 µM (active)
same,AC50,[8],11.4 µM (active)
same,AC50,[9],8.8 µM (active)
same,AC50,[10],11.9 µM (active)
same,AC50,[11],11.5 µM (active)
same,AC50,[12],11.7 µM (active)
same,AC50,[13],11.3 µM (active)
same,AC50,[14],9.1 µM (active)
same,AC50,[15],10.3 µM (active)
same,AC50,[16],14.6 µM (active)
same,AC50,[17],14.2 µM (active)
same,AC50,[18],8.27 µM (active)
same,AC50,[19],9.23 µM (active)
same,AC50,[20],12 µM (active)
c1ccc2c(c1)ccc1ccccc12,outcome,[1],inactive
same,outcome,[2],inactive
same,outcome,[3],inactive
same,outcome,[4],inactive
same,outcome,[5],inactive
same,outcome,[6],inactive
same,outcome,[7],inactive
same,outcome,[8],inactive
same,outcome,[9],inactive
same,outcome,[10],inactive
same,outcome,[11],inactive
same,outcome,[12],inactive
same,outcome,[13],inactive
same,outcome,[14],inactive
same,outcome,[15],inactive
same,outcome,[16],inactive
same,outcome,[17],inactive
same,outcome,[18],inactive
same,outcome,[19],inactive
same,outcome,[20],inactive
Cc1oc(-c2ccccc2)nc1CCOc1ccc(C[C@H](Nc2ccccc2C(=O)c2ccccc2)C(=O)O)cc1,outcome,[1],inactive
same,AC50,[2],3.35 µM (active)
same,AC50,[3],31.2 µM (active)
same,AC50,[4],32.8 µM (active)
same,AC50,[5],3.34 µM (active)
same,AC50,[6],1.85 µM (active)
same,AC50,[7],7.44 µM (active)
same,AC50,[8],1.81 µM (active)
same,AC50,[9],3.14 µM (active)
same,AC50,[10],2.42 µM (active)
same,AC50,[11],3.99 µM (active)
same,AC50,[12],6.07 µM (active)
same,AC50,[13],2.05 µM (active)
same,AC50,[14],3.61 µM (active)
same,AC50,[15],2.79 µM (active)
same,AC50,[16],7.43 µM (active)
same,AC50,[17],2.86 µM (active)
same,AC50,[18],4.3 µM (active)
same,AC50,[19],8.87 µM (active)
same,AC50,[20],9.85 µM (active)
CN1CCN(c2ccccc2/C=C2\SCCN(c3ccc(Cl)c(Cl)c3)C2=O)CC1,outcome,[1],inactive
same,AC50,[2],30.7 µM (active)
same,outcome,[3],inactive
same,outcome,[4],inactive
same,AC50,[5],13.7 µM (active)
same,outcome,[6],inactive
same,AC50,[7],32.3 µM (active)
same,AC50,[8],5.54 µM (active)
same,AC50,[9],23.5 µM (active)
same,AC50,[10],28.3 µM (active)
same,AC50,[11],33.7 µM (active)
same,AC50,[12],39 µM (active)
same,AC50,[13],38 µM (active)
same,AC50,[14],31.8 µM (active)
same,AC50,[15],9.63 µM (active)
same,AC50,[16],31.8 µM (active)
same,AC50,[17],28.5 µM (active)
same,AC50,[18],30.8 µM (active)
same,AC50,[19],30.6 µM (active)
same,AC50,[20],28.1 µM (active)
CCCCCCCCCCCCCC[N+](C)(C)C,AC50,[1],5.36 µM (active)
same,AC50,[2],5.92 µM (active)
same,AC50,[3],5.05 µM (active)
same,AC50,[4],9.9 µM (active)
same,AC50,[5],1.59 µM (active)
same,AC50,[6],4.98 µM (active)
same,AC50,[7],14.1 µM (active)
same,AC50,[8],1.05 µM (active)
same,AC50,[9],2.81 µM (active)
same,AC50,[10],5.22 µM (active)
same,AC50,[11],5.39 µM (active)
same,AC50,[12],7.37 µM (active)
same,AC50,[13],9.7 µM (active)
same,AC50,[14],4.06 µM (active)
same,AC50,[15],2.85 µM (active)
same,AC50,[16],12.8 µM (active)
same,AC50,[17],4.81 µM (active)
same,AC50,[18],5.24 µM (active)
same,AC50,[19],3.96 µM (active)
same,AC50,[20],5.45 µM (active)
